Hit rate of the full screen: of about 310,000 compounds, about 14,000 (4.5%) showed an effect of 50% or more. Effects have a minus sign here. Many of the other results were omitted from the sample, so strong results are more common in it than they were.
molecular target: human ether-à-go-go-related gene (hERG) potassium channel (human, UniProt Q12809); experiment: primary screen, population patch clamp on CHO cells stably expressing hERG; higher = less effect of the substance
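Note: peak tail current of the secondary pulse compared with the same well before compound.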

human ether-à-go-go-related gene (hERG) potassium channel, sequence (Q12809 whole entry, looked up): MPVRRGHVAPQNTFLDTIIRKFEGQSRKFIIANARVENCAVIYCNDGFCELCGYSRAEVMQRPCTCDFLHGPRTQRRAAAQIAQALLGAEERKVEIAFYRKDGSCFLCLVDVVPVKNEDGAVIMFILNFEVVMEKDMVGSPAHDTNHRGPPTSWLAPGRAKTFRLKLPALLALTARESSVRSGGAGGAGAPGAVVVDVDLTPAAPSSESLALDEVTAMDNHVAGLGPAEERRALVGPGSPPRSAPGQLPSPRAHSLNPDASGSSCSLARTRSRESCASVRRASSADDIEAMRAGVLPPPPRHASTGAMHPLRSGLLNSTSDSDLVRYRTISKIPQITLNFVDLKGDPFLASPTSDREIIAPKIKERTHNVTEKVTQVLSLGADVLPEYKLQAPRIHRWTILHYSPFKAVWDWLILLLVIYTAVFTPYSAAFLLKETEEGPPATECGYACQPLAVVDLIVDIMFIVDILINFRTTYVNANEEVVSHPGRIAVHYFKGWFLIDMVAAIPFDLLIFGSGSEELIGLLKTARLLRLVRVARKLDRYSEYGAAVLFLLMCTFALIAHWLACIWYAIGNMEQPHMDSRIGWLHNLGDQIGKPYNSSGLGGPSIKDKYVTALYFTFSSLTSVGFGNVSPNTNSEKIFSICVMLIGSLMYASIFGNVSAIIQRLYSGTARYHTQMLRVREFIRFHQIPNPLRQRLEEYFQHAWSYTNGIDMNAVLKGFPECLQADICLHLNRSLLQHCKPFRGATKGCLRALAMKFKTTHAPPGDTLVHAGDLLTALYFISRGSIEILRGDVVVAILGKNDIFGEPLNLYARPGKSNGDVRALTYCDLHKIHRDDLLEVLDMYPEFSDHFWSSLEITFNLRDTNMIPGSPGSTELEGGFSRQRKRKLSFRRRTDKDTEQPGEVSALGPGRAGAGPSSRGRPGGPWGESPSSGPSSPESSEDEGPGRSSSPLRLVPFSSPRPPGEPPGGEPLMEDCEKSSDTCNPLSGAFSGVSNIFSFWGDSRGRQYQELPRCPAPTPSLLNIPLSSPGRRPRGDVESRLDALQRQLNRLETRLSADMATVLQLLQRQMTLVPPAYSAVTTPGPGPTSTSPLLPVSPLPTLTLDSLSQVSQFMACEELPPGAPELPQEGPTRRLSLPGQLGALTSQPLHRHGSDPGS

Compound	hERG current change (%, negative = inhibition) at 10uM [%]
Cc1cc(Nc2cccc(F)c2)n2c(n1)nc1ccccc12	3.44
Cn1c(C(=O)NCCN2CCOCC2)cc2c(=O)n3ccccc3nc21	10
CCc1c2c(nc3ccc(OC(=O)N4CCC(N5CCCCC5)CC4)cc13)-c1cc3c(c(=O)n1C2)COC(=O)[C@]3(O)CC.Cl.O	12.8
CCN1CCN(c2cc(C)c3cc(NC(=S)N4CCCC(C)C4)ccc3n2)CC1 (stereo not drawn)	-51.3
COc1cccc(N/C(SCc2cccc([N+](=O)[O-])c2)=C(/C#N)C(N)=O)c1	-19.9
CCCCC(=O)NC(=S)Nc1ccc(NC(=O)C(C)C)c(OC)c1	21.2
CCOC(=O)CSc1nc2c(c(=O)[nH]c(=O)n2C)n1CCc1ccccc1	-1.16
O=C1CSC(=S)N1c1cccnc1	-7.65
CN(C)C/C=C(/c1ccc(Br)cc1)c1cccnc1.Cl	-71.5
C=CCn1cnc2c(oc3ccccc32)c1=O	4.04
CC(=O)n1c(=O)c2ccccc2c(=O)n1-c1ccccc1	3.89
CCOc1ccc(-n2c(-c3ccccc3)nnc2-c2ccccc2)cc1	-6.7
CCN1CCN(c2ccc(S(=O)(=O)N3CCCCC3)cc2NC(=O)Cc2ccc(OC)cc2)CC1	-60.1
COC(=O)C1CCN(C(=O)COC(=O)c2n[nH]c3ccccc23)CC1	10.8
S=c1[nH]nc(CSCCOc2ccccc2)o1	8.24
O=C(C1=C[C@H](C2CCCCC2)C[C@H](OCCCCO)O1)N1CCN(Cc2ccc3c(c2)OCO3)CC1	-56.5
O=C(c1cc(COc2ccc(F)cc2F)on1)N1CCN(C2CCCC2)C(=O)C1	-25.8
CCN(CC)CCNC(=O)CCn1nc(-c2ccc(Cl)cc2)ccc1=O	-34.4
CCN(CCCNC(=O)c1c(C)cc(=O)oc1C)c1ccccc1	-52.7
COc1ccc(OC)c(Nc2nc(NCCO)c3ccccc3n2)c1.Cl	-44.4
CCCCCN(C(=O)CCC(=O)OCc1ccccc1Cl)c1c(N)n(CCCC)c(=O)[nH]c1=O	-49.8
COc1ccc(C2(CNS(=O)(=O)c3ccc(C)cc3)CCOCC2)cc1	15.4
COc1ccc(OC)c(CN2CCN(C(=O)c3cccc(S(=O)(=O)Nc4ccc(C)cc4)c3)CC2)c1	-34.6
O=C(COc1ccccc1)N1CCN(c2ncnc3c2cnn3-c2ccccc2)CC1	-73.6
C=CCn1c(C)cc(C(=O)COC(=O)c2ccc3c(c2)NC(=O)CS3)c1C	4.69
CC(C)n1cc(CN2CCCC(CO)(Cc3cccc(Cl)c3)C2)cn1 (stereo not drawn)	-24

Compound	hERG current change (%, negative = inhibition) at 10uM [%]
CC(NC(=O)CN1CCN(c2cccc(Cl)c2)CC1)c1ccccc1 (stereo not drawn)	4.34
COc1cc(C(=O)OCC(=O)NC(C)CCc2ccccc2)cc(OC)c1OC (stereo not drawn)	9.14
CCC(c1nnc(SCC(=O)Nc2ccc(C(C)=O)cc2)n1C1CCCCC1)N(C)C (stereo not drawn)	-9.96
Cc1cc(C(F)(F)F)nc(SCC(=O)NC2CCCCC2)n1	-10
CC(C)c1cc(=O)n2[nH]c(SCc3ccccc3Cl)nc2n1	23.7
Cl.OCCNc1nc(N2CCN(c3ccccc3)CC2)nc2ccccc12	-74.6
CCCN(CC(=O)Nc1ccccc1C)C(=O)c1ccc(C)c(S(=O)(=O)N2CCCCC2)c1	-11.3
COc1ccc(NC(=O)c2ccco2)cc1NC(=O)c1cccc(OC(C)C)c1	-96.7
O=C(Nc1cccc(Cl)c1)N1CCN(C/C=C/c2ccccc2)CC1	-68.5
CC(=O)N1CCN(c2ccc(NC(=O)c3ccc(C)cc3)cc2)CC1	5.89
O=C(O)C(=O)O.O=S(=O)(c1ccc(F)cc1)N1CCN(CC(O)COc2ccccc2F)CC1 (stereo not drawn)	-14.5
CCOC(=O)N1CCC(N2Cc3cccc(C(=O)NCc4ccccn4)c3C2=O)CC1	-34.5
O=C(C[n+]1cccc(C(=O)N/N=C/c2ccc(Br)cc2)c1)c1ccccc1	-56.5
COc1ccc(C(CC(=O)NCc2ccco2)c2ccc(F)cc2)cc1 (stereo not drawn)	-22.4
CCc1ccccc1OC[C@@H](O)CN[C@H]1CCCc2ccccc21.O=C(O)C(=O)O	-24.7
OC1(c2ccccn2)COc2ccccc2O1 (stereo not drawn)	-10.5
COc1ccc(Nc2c(-c3ccc(C)cc3)nc3cnccn23)cc1	-24.5
O=C(NNC(=O)C1CC=CCC1C(=O)O)c1ccc(Cl)cc1 (stereo not drawn)	20.6
COC(=O)C1=C(C)NC(C)=C(C(=O)O[C@@H]2CCCN(Cc3ccccc3)C2)[C@@H]1c1cccc([N+](=O)[O-])c1.Cl	9.68
CN(CC1CCCN(CCc2cccc(C(F)(F)F)c2)C1)C(=O)c1ccc2nc[nH]c2c1 (stereo not drawn)	-33.1
COc1ccc(-n2nc(C(=O)NCC(=O)Nc3ccccn3)c3ccccc3c2=O)cc1	10.6
CCc1nnc(NC(=O)CCC(=O)NC2CCCCCC2)s1	3.71
COCCn1cnc2c(c1=O)c1nc3ccccc3nc1n2/N=C/c1ccco1	-7.29
CN(CCCNC(=O)COc1cc(=O)n(C)c2ccccc12)Cc1ccccc1	-18.1
CC1(C)Cc2c(sc(NC(=O)c3ccc(S(=O)(=O)N4CCCCCC4)cc3)c2C#N)C(C)(C)N1	-65.8

From article PMC4336329 (PLoS ONE, 2015)
